From PubChem BioAssay
A selection: hits, their analogues and other compounds. The true share with any hit is near 3.4%.
FBW7 activator – human FBW7 E3 ligase activation, primary screen. AlphaScreen FBW7–phospho-cyclin E peptide binding, activator screen. normalized activity (activation), % at 26.1 µM. actives 0.13% (n = 650,000). AID 1259310; in the data active means normalized activity above about 1.9%;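 further: purified mutant Fbw7 with reduced substrate affinity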
Target sequence (Q969H0 whole entry, looked up): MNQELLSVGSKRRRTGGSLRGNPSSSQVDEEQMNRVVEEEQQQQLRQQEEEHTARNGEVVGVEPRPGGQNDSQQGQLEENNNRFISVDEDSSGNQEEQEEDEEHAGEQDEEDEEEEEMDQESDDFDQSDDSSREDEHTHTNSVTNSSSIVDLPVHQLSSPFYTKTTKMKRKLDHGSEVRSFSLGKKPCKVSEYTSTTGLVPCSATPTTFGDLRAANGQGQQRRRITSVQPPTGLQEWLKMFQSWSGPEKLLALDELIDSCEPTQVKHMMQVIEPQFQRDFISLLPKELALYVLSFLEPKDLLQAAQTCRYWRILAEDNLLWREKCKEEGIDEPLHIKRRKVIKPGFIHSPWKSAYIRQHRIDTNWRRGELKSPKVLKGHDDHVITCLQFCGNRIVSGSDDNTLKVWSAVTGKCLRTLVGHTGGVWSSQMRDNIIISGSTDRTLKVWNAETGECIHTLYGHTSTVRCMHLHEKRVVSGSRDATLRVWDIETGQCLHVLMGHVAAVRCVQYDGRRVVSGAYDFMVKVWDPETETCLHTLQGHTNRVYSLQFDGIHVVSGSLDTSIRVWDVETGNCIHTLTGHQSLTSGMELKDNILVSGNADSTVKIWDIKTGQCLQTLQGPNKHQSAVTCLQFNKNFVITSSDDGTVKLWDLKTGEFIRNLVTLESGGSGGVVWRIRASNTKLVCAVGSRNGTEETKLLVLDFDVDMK
GPR151 ag – activators of human GPR151. PathHunter beta-arrestin GPR151 cells, luminescence. Q8TDV0. activation, % at 11.2 µM. actives 1% (n = 650,000); in the data active means activation above about 4.9%;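 further: 0% = median of compound wells and 100% = cells with positive control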
MITF inh – inhibitors of human MITF | O75030 | AlphaScreen MITF homodimerization, bead proximity signal | inhibition, % at 2.6 µM | actives 0.91% (n = 650,000); in the data active means inhibition above about 50%;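 further: 0% = vehicle wells with protein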
TEAD-YAP block – TEAD-YAP interaction inhibition. inhibition, % at 9.12 µM. actives 1.4% (n = 640,000). HEK-TIYL cells, TEAD-Gal4/YAP UAS-luciferase luminescence; in the data active means inhibition above about 32%;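 further: 0% = median of test compound wells and 100% = reference inhibitor wells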
MITF confirm – human MITF inhibition, confirmation; shares compounds with MITF inh; actives 16% (n = 4,700); inhibition, % at 2.6 µM; AlphaScreen MITF homodimerization, biotin/His-MITF beads;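 active means inhibition above a cutoff derived from the DMSO control wells, cut at about 28% in these data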;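 further: 0% = MITF dimer wells with DMSO only; inhibitors lower the bead chemiluminescence by keeping MITF from dimerizing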
AS interf DR – AlphaScreen optical interference, dose response counter-screen; AID 1259373; AlphaScreen optical interference counterscreen, cell-free; shares compounds with MITF inh; IC50, µM; actives 6% (n = 480); call rule not given here
AS interf ctr – AlphaScreen optical interference, counter-screen; shares compounds with MITF inh; LysRS AlphaScreen counterscreen, signal interference, triplicate; inhibition, % at 2.6 µM; actives 7.6% (n = 4,700); AID 1259376;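 active means inhibition above a cutoff derived from the DMSO control wells, cut at about 30% in these data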
The depositor's hits bear a star; nt = no result given.

SMILES | FBW7 activator | GPR151 ag | MITF inh | TEAD-YAP block | MITF confirm | AS interf ctr | others
CN(C)c1cccc(Nc2nc3ncnc(NCCCN4CCCC4=O)c3[nH]2)c1 | 0 | 2 | 53* | -3 | 4 | 15
CC(C)(C)C1CCc2c(sc(NC(=O)c3cccs3)c2C(=O)NCc2ccco2)C1 (centres undefined) | 0 | 0 | 5 | -5 | nt | nt
COc1cccc(C2C(C#N)=C(N)Oc3n[nH]c(-c4ccc(Br)cc4)c32)c1OC(=O)N1CCOCC1 (centres undefined) | 0 | 0 | 7 | -11 | nt | nt
CC(C)=CCN1CCN(Cc2cc(F)cc(F)c2)CC1CCO (centres undefined) | 0 | -2 | 9 | 0 | nt | nt
CN1CCN(C2CCN(C(=O)c3ccc(F)cc3)CC2)CC1 | 0 | 0 | 57* | -5 | 1 | 0
CC1(C2CC2)NC(=O)N(CC(=O)Nc2ccccc2F)C1=O (centres undefined) | 0 | 1 | 67* | -4 | 10 | 7
CC(C)c1nnc(NC(=O)c2cc(Cl)ccc2[N+](=O)[O-])s1 | 0 | 1 | -7 | -4 | nt | nt
Cc1cc(C(=O)Nc2cccc(O)c2)ccc1[N+](=O)[O-] | 0 | -1 | 15 | -36 | nt | nt
COc1ccccc1CN1CCN(Cc2ccc3ccccc3c2)CC1 | 0 | 0 | 78* | 6 | 18 | 22
CCOC(=O)C1=C(C)NC2=C(C(=O)C(C(=O)OCC)C(c3ccc(OC)cc3)C2)C1c1cc(OC)ccc1OC (centres undefined) | 0 | 0 | 116* | 0 | -10 | -7
Cn1c(SCC#N)nnc1-c1cnccn1 | 0 | 0 | 69* | -1 | 10 | 18
Oc1cccc(C(c2ccc3cccnc3c2O)N2CCCC2)c1 (centres undefined) | -1 | 1 | 39 | 18 | nt | nt
C=CCN1C(=O)/C(=C\c2ccc(C(=O)O)cc2)S/C1=N/c1nnc(CC)s1 | 0 | 1 | 6 | 1 | nt | nt
COc1cc(OC)cc(-c2nc3ccccc3c(=O)n2NC(=O)/C=C/c2ccccc2Cl)c1 | 0 | 0 | -10 | -4 | nt | nt
COc1ccc(S(=O)(=O)NCCCCCC(=O)NC2CC2)cc1 | 0 | -1 | 5 | 5 | nt | nt
CC(=O)Nc1ccc(C2=N/C(=C/c3cccc([N+](=O)[O-])c3)C(=O)O2)cc1 | 0 | 0 | 58* | -2 | 5 | -11
O=C(COc1ccccc1F)OCCN1CCCC1 | 0 | -1 | 57* | -8 | 6 | 6
CC(=O)c1ccc(NC(=S)NNC(=O)CC#N)cc1 | 0 | -2 | 93* | 1 | 12 | 10
CC(NC1CCN(c2cccc(NC(=O)c3ccncc3)c2)CC1)c1ccc(F)cc1 (centres undefined) | 0 | -1 | 19 | 14 | nt | nt
CC1Cc2ccccc2N1CC(=O)Nc1cccc(S(=O)(=O)N2CCOCC2)c1 (centres undefined) | 0 | -1 | 10 | 2 | nt | nt
COc1cc(CN2CCN(C(=O)CC(C)C)CC2)c([N+](=O)[O-])cc1OC | 0 | -1 | 60* | -7 | 2 | -2
COc1ccc2nc(NC(=O)C3CC(=O)N(c4ccc(C)cc4)C3)sc2c1 (centres undefined) | 0 | 4 | -6 | 16 | nt | nt
COc1cccc(CN2CCC(N3CCN(c4ccccc4)CC3)CC2)c1OC | 0 | 0 | 56* | 5 | -9 | -3
OCCN1CCN(Cc2cc(Br)cs2)CC1 | 0 | 0 | 73* | -5 | -1 | -1
Nn1c(SCC(=O)Nc2ccc(OCc3ccccc3)cc2)nnc1-c1ccccc1 | 0 | 1 | -2 | -9 | nt | nt
SMILES | FBW7 activator | GPR151 ag | MITF inh | TEAD-YAP block | MITF confirm | AS interf ctr | others
CCNc1cc(C)nc(N2CCN(C(=O)c3cccc(OC)c3)CC2)n1 | 0 | -2 | 59* | 7 | -1 | -2
CCCCN(CCCC)S(=O)(=O)c1ccc(C(=O)Nc2sc3c(c2C(=O)OCC)CCN(C(C)C)C3)cc1 | 0 | -1 | -10 | 8 | nt | nt
O=C(O)c1coc(CNC(=O)c2cocc2C(=O)O)c1 | 0 | 0 | 64* | 9 | 50* | 14 | AS interf DR=>6.5
COc1cc(Nc2nc(-c3ccc(N4CCOCC4)nc3)ncc2C)cc(OC)c1OC | 0 | -1 | 5 | 30 | nt | nt
COc1cccc(/C=N/NC(=O)COc2ccc3ccccc3c2)c1 | 0 | 1 | 3 | -6 | nt | nt
CN(C)CCCN(CCCN(C)C)Cc1cccc(Oc2ccccc2)c1 | 0 | 1 | 24 | -4 | nt | nt
CC(=O)Nc1ccc(CSc2ccccc2)cc1C | 0 | -1 | 4 | -54 | nt | nt
COc1cc(CNc2ccccc2)cc(OC)c1OC | 0 | 1 | 1 | -10 | nt | nt
CCN(CCN(C)C)Cc1cccc(OCc2ccccc2)c1 | 0 | 0 | 61* | 6 | -10 | -4
CC(=O)NS(=O)(=O)c1ccc(NC(=O)c2ccc([N+](=O)[O-])o2)cc1 | 0 | 3 | 64* | 12 | 40* | -5 | AS interf DR=>6.6
O=C(Cn1ccccc1=S)c1ccccc1 | 0 | -1 | 63* | 8 | 6 | 10
CCC(=O)Nc1c2c(nc3c1CCC3)CCCC2 | 0 | -1 | 8 | -3 | nt | nt
CC1=C(NCCc2ccccc2)CCC1=O | 1 | 1 | 61* | 6 | 14 | 9
COc1cccc(CN2CCN(C(=O)C3CC3)[C@@H](C)C2)c1 | 0 | -1 | 62* | -8 | 18 | 21
Cc1ccc(CNC(=O)c2cnc3c(c(C)nn3-c3ccc(F)cc3)c2Cl)cc1 | 0 | 0 | -15 | 1 | nt | nt
CN(C)CC(C)(C)CNCC(=O)Nc1ccc(F)c(F)c1F | 0 | 0 | 70* | 1 | 1 | -2
CCN1CCN(CCCOc2ccccc2OCc2ccccc2)CC1 | 0 | -2 | 69* | -9 | 15 | 6
O=C(c1cnn(-c2ccccc2)n1)N1CCC(Cn2cnc3ccccc32)CC1 | 0 | 1 | 58* | 8 | 16 | 19
Cc1cc(C)nc(SCc2nnc(SCC(=O)Nc3nccs3)o2)n1 | 0 | 0 | 72* | 4 | 77* | 31*
CCCC(=O)Nc1ccccc1C1(C)CC1 | 0 | -1 | 59* | 3 | -3 | -17
O=C(Nc1nnc(-c2ccco2)o1)c1ccc([N+](=O)[O-])o1 | 0 | -1 | 55* | 15 | 8 | 15
Cc1ccc(C)c(NC(=O)CNCC(C)(C)CN(C)C)c1 | 0 | 0 | 74* | -3 | -3 | -1
O=C(NC1CCN(S(=O)(=O)c2ccccc2C(F)(F)F)CC1)c1ccco1 | 0 | 0 | 77* | 1 | 7 | 10
O=C1OC(c2cccc([N+](=O)[O-])c2)=N/C1=C\c1ccc(OCc2ccccc2)cc1 | 0 | 0 | 64* | 14 | 37* | 16
COc1cccc(OC)c1C(=O)N1CCN(Cc2ccc3ccccc3c2)CC1 | 0 | 4 | 41 | 0 | nt | nt
CCCNC(=O)CCc1nc(-c2ccccc2OC)no1 | 0 | -2 | -6 | -8 | nt | nt
COc1cccc(CC2(CCC(=O)N3CCCC(C(=O)c4ccccc4)C3)CCC(=O)N2)c1 (centres undefined) | 0 | 0 | 11 | -5 | nt | nt
